In PubChem BioAssay (EPA / NIEHS) one finds outcome and AC50 data, which are given here for 16 compounds.

Assay [1] can be described thus: BSK_BT_PBMCCytotoxicity: PBMC Cytotoxicity Assessment in the BioMAP Diversity Plus: BT Assay (AID 2284225).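 Note: PBMC viability measured by Alamar Blue dye reduction fluorescence.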 The note with it: primary human B cells with PBMC. In a few lines: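 PBMC (75,000/well) pretreated with compound 1 h, then activated with SEB and TSST-1 (20 ng/mL each final), incubated 90 h; Alamar Blue added 6 h, fluorescence read at 546/580 nm. Fitted relative to DMSO.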

Read-out in assay [2]: Secreted IgG (sIgG), gene 3500
Nature of the assay: BSK_BT_sIgG: BioMAP Diversity Plus: BT Assay for Secreted IgG (sIgG) Biomarker Activity (AID 2284226). The settings on record: primary human B cells with PBMC. An outline of the steps:
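Read-out: ELISA for secreted IgG after 24 h of chemical exposure in a B cell plus PBMC co-culture. Values reflect upward-direction fitting against DMSO negative controls.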

A short description of assay [3]: BSK_BT_Bcell_Proliferation: Viability Assessment in the BioMAP Diversity Plus: BT Assay for B cell Proliferation (AID 2284227). The settings on record: primary human B cells with PBMC. In a few lines:
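Using a human primary B cell–PBMC co-culture, the assay measures total protein by sulforhodamine B absorbance as a gauge of proliferation after 72 h. Analysis followed the positive fitting direction with DMSO as baseline.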

Read-out in assay [4]: Interleukin 6 (IL6), IL6 (gene 3569)
Nature of the assay: BSK_BT_xIL6: BioMAP Diversity Plus: BT Assay for Interleukin 6 (IL6) Biomarker Activity (AID 2284228). The note with it: primary human B cells with PBMC. An outline of the steps:
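IL-6 secretion measured (Luminex xMAP) in human primary B cell + PBMC co-culture at 24 h of chemical exposure; DMSO served as negative control and activity baseline, with curves fitted for increase.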

Read-out in assay [5]: Interleukin 17A (IL17A), IL17A (gene 3605)
Nature of the assay: BSK_BT_xIL17A: BioMAP Diversity Plus: BT Assay for Interleukin 17A (IL17A) Biomarker Activity (AID 2284229). The settings on record: primary human B cells with PBMC. An outline of the steps: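 Human primary B cells plus PBMC, treated 24 h with chemicals; supernatant IL-17A quantified on Luminex xMAP beads. Gain of signal over DMSO control scored as activity.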

Read-out in assay [6]: Vascular cell adhesion molecule 1 (VCAM1), VCAM1 (gene 7412)
Nature of the assay: BSK_MyoF_VCAM1: BioMAP Diversity Plus: MyoF Assay for Vascular cell adhesion molecule 1 (VCAM1) Biomarker Activity (AID 2284231). The settings on record: primary human lung fibroblasts. An outline of the steps:
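VCAM-1 levels, lung fibroblasts, ELISA, 24 h exposure, increase scored relative to DMSO.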

Assay [7] can be described thus: TAMU_PeakParms_SingleDonor1434_Chronotropy: Texas A&M University (TAMU) 1.5-hr Human Induced Pluripotent Stem Cell (iPSC)-derived Cardiomyocytes Calcium (Ca+2) Flux Assay for Cardiotoxicity: Chronotropy (changes in peak frequency) (AID 2284217). The note with it: actives raise or lower the signal. An outline of the steps: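 Using fluorescent Ca2+ flux, average beats per second are measured in human iPSC-derived cardiomyocytes treated 90 min (0.5% DMSO vehicle, 0.2–100 uM). Non-beating data points are removed; activity is modeled in both directions relative to DMSO controls.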

The nature of assay [8]: TAMU_PeakParms_SingleDonor1434_QT: Texas A&M University (TAMU) 1.5-hr Human Induced Pluripotent Stem Cell (iPSC)-derived Cardiomyocytes Calcium (Ca+2) Flux Assay for Cardiotoxicity: QT (decay-rise ratio) (AID 2284235; active = hit-call score of the fitted dose curve at least 0.9, where 1 is the maximum). An outline of the steps:
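iPSC-derived cardiomyocytes (single donor 1434) dosed at 0.2, 1, 10, 100 uM final in 0.5% DMSO, 90 min at 37C. Ca2+ flux fluorescence decay/rise ratio; EC05 (5% increase versus DMSO) as POD, excluding beat-arrest and severe-notch data.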

Assay [9] can be described thus: TAMU_HCS_1.5hr_SingleDonor1434_Cytotoxicity: Cytotoxicity Assessment using High-content Screening (HCS) Fluorescent Imaging for the Texas A&M University (TAMU) 1.5-hr Human Induced Pluripotent Stem Cell (iPSC)-derived Cardiotoxicity Assay (AID 2284234; active = hit-call score of the fitted dose curve at least 0.9, where 1 is the maximum). In a few lines:
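Human iPSC-derived cardiomyocytes dosed at 0.2, 1, 10, 100 uM final (0.5% DMSO) for 90 min at 37 C. Hoechst 33342-stained nuclei counted by 10x high-content imaging; POD is EC10, a 10% drop in total cell count versus DMSO.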

Assay [10] is described as follows: CCTE_Mundy_HCI_Cortical_NOG_NeuriteCount: CCTE's Neurite Outgrowth Assay in rat cortical cells for Neurite Count, Mundy Lab (AID 2284212).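 Note: cells fixed about two days after chemical exposure began.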 An outline of the steps: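 Neurite number per cell from high-content imaging of betaIII-tubulin immunostaining, with Hoechst nuclear counterstain.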
Assay [11] can be described thus: CCTE_Mundy_HCI_Cortical_NOG_NeuriteLength: CCTE's Neurite Outgrowth Assay in rat cortical cells for Neurite Length, Mundy Lab (AID 2284213). An outline of the steps: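 Neurite length was read by high-content imaging of βIII-tubulin-labelled neurites in rat primary cortical cultures. Activity was fitted relative to DMSO.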
The nature of assay [12]: CCTE_Mundy_HCI_Cortical_Synap_Neur_Matur_NeuriteLength: CCTE's Synaptogenesis and Neurite Maturation Assay in rat cortical cells for Neurite Length, Mundy Lab (AID 2284214). In a few lines:
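Rat cortical neurons, AraC at DIV 5; compound + media change DIV 7, end DIV 12 (288.33 h). Fix, MAP2/synaptophysin/Hoechst immunostain, automated HCI of neurite length vs DMSO.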

A short description of assay [13]: CCTE_Mundy_HCI_Cortical_Synap_Neur_Matur_NeuriteSpotCountPerNeuron: CCTE's Synaptogenesis and Neurite Maturation Assay in rat cortical cells for Neurite Spot Count per Neuron Count, Mundy Lab (AID 2284215). In a few lines: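 Developing rat cortical neurons, with glia suppressed by AraC, are exposed to chemicals from DIV 7 to DIV 12. Automated fluorescence imaging of MAP2-labelled neurites and synaptophysin puncta yields a count per neuron, normalised against DMSO wells.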

A short description of assay [14]: CCTE_Mundy_HCI_Cortical_Synap_Neur_Matur_SynapseCount: CCTE's Synaptogenesis and Neurite Maturation Assay in rat cortical cells for Synapse Count, Mundy Lab (AID 2284218). An outline of the steps:
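Primary rat cortical culture; AraC DIV 5 to arrest glia; compound + media change DIV 7; terminated DIV 12. PFA/Hoechst fix, anti-MAP2 + anti-synaptophysin immunostain; HCI synapse count/neuron; DMSO = baseline.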

Assay [15] in a line: CCTE_Mundy_HCI_Cortical_Synap_Neur_Matur_NeuriteCount: CCTE's Synaptogenesis and Neurite Maturation Assay in rat cortical cells for Neurite Count, Mundy Lab (AID 2284222).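 Note: exposure from day 7 to day 12 in vitro with readout at day 12.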 In a few lines:
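In this multiplexed morphology readout, rat primary cortical neurons are fixed at DIV 12 following dosing at DIV 7 and stained for MAP2, synaptophysin and nuclei. High-content image analysis yields neurite count.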

Assay [16] in a line: CCTE_Mundy_HCI_Cortical_Synap_Neur_Matur_CellBodySpotCount: CCTE's Synaptogenesis and Neurite Maturation Assay in rat cortical cells for Cell Body Spot Count, Mundy Lab (AID 2284223). In a few lines: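 Chemicals were applied to AraC-treated rat primary cortical cells at DIV 7 and measured at DIV 12. Fixed cells were labelled for MAP2, synaptophysin and nuclei, and high-content imaging gave cell body synaptophysin spot counts per neuron relative to DMSO.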

Assay [17] in a line: CCTE_Mundy_HCI_hNP1_Pro_ResponderAvgInten: CCTE's Proliferation Assay in human neuroprogenitor cells, Mundy Lab (AID 2284224; active = hit-call score of the fitted dose curve at least 0.9, where 1 is the maximum;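 note: human neural progenitor cells hNP1 derived from WA09 embryonic stem cells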). An outline of the steps: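 Proliferation read as average intensity of BrdU-positive cells, imaged at 26.25 h post-dosing: chemical exposure started after 40–44 h culture, BrdU during final 4 h, paraformaldehyde fixation. Positive-direction fit relative to DMSO.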

The structures appear in SMILES notation. “And” between values parts separate entries of the source, which are not always exact repeats. Identical values can stand only once. Records with an inconclusive call do not appear. The source made the active and inactive calls. Rule for the calls, unless noted: active = hit-call score of the fitted dose curve at least 0.9, where 1 is the maximum; inactive = score below 0.9.

In general, AC50 refers to the midpoint of the concentration-response curve, whichever way the signal moves. Regarding `c1ccc2c(c1)ccc1ncccc12`, the result in assay [1], in assay [2], in assay [3], in assay [5] and in assay [6] was inactive. For the same compound, the AC50 in assay [4] is 1.14 µM (active).

Take `CCOc1nc(F)cc2nc(S(=O)(=O)Nc3c(Cl)cccc3C(=O)OC)nn12`: the result in assay [1], in assay [2], in assay [3], in assay [4], in assay [5] and in assay [6] was inactive.

In the case of `COc1ccc2nc(N)sc2c1`, the result in assay [1], in [2], in [3], in assay [4], in assay [5] and in assay [6] was inactive.

Regarding `O=C(O)CCCC[C@@H]1SC[C@@H]2NC(=O)N[C@@H]21`, the result in [7] and in assay [8] was inactive.

As for `C#CC1(O)CC[C@H]2[C@@H]3CCC4=CCCC[C@@H]4[C@H]3CC[C@@]21C` (stereo partly specified), the AC50 in [1] is 34.3 µM (active); in [2], 10.7 µM (active); in assay [3], 30.1 µM (active); in [4] it was 28.1 µM (active); in [5], 14.5 µM (active); in assay [6], 33.1 µM (active).

As for `c1ccc2c(c1)ccc1cc3c(ccc4ccccc43)cc12`, the AC50 in assay [7] was 50 µM (active); in assay [4] it was 3.57 µM (active) and 15 nM (active). Besides, the outcome in [1], in [2], in assay [3], in assay [5], in assay [6] and in assay [9] was inactive.

`CC1OC1C1CCC2(C)OC2C1` (stereo unspecified): the outcome in assay [1], in [2], in assay [3], in assay [4], in assay [5] and in [6] was inactive.

Consider `C=CC=CC=CCCCCC`, for which the outcome in assay [1], in assay [3], in assay [5] and in assay [6] was inactive. Moreover, the figures for the AC50 in [2] and in [4] were 7.13 µM (active) and 6.43 µM (active), respectively.

As for `O=Nc1ccc(O)cc1`, the outcome in [1], in assay [2], in assay [3], in [4], in assay [5] and in assay [6] was inactive.

`CCCCCCCCc1ccc(Nc2ccc(CCCCCCCC)cc2)cc1`: the outcome in assay [1], in assay [2], in [3], in assay [4], in [5] and in [6] was inactive.

With `O=C(Nc1ccccc1SSc1ccccc1NC(=O)c1ccccc1)c1ccccc1`, the AC50 in [1] was 6.24 µM (active); in assay [2], 4.59 µM (active); in assay [3], 5.95 µM (active); in [4], 13.2 µM (active); in [5], 5.93 µM (active). Further, the result in assay [6] was inactive.

Turning to `CC(C)C(=O)C(C)C`, the outcome in assay [1], in assay [2], in assay [3], in [4], in [5] and in assay [6] was inactive.

In the case of `CCCCC(CC)COC(=O)c1ccccc1O` (stereo unspecified), the result in assay [1], in assay [3], in assay [4], in assay [5] and in assay [6] was inactive. For the same compound, the AC50 in [2] was 7.14 µM (active).

On to `CCCCCCCCCCCCCCCC[N+](C)(C)CC`, for which the AC50 in assay [1] is 6.46 µM (active); in assay [2] it was 0.0956 µM (active); in assay [3], 1.81 µM (active); in [4] it was 13.4 µM (active); in [5], 1.63 µM (active); in [6], 1.71 µM (active).

`N[C@H]1C(O)O[C@H](CO)[C@H](O)[C@@H]1O` (stereo partly specified): the outcome in assay [10], in assay [11], in [12], in assay [13], in assay [14] and in assay [15] was inactive. For the same compound, the call in assay [16] and in assay [17] was inactive.

Turning to `COCc1c(C(C)C)nc(C(C)C)c(/C=C/[C@@H](O)C[C@@H](O)CC(=O)O)c1-c1ccc(F)cc1`, the outcome in assay [1] was inactive. Moreover, the AC50 is 0.0231 µM (active) in assay [2]; 0.24 µM (active) in assay [3]; 0.494 µM (active) in assay [4]; 0.312 µM (active) in assay [5]; 0.0229 µM (active) in assay [6].
